Experimental data reported in the supplement of paper PMC6555819.

System: VDR:RXRa (NR concentration 270 nM, RXRa partner concentration 90 nM)
Test: PBM binding z-score (relative to random genomic background probes); higher = stronger binding; sequences stand for … in GC…GCGATTGACAGCGTAGAATGAAGG
Method: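 Protein-binding microarray (Agilent 4x180K custom design, double-stranded 60-nt probes: 5' GC cap, 34-nt variable region, 24-nt constant primer region; full probe sequence given). Purified or IVT nuclear receptor:RXRα heterodimers (3:1 NR:RXRα, mostly 270:90 nM) or homodimers were incubated for 1 h in PBS with 2% milk and no ligand, then detected with Alexa488 antibodies. Fluorescence from o1-orientation probes (~5 replicates averaged) was converted to z-scores against 500 random hg19 background probes. Variable regions are seed direct-repeat (DR0–DR5) sites, all their single-nucleotide variants and half-site ablations.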

**Q.** For GCTATTAGTTGTAAGGGCAACCGAATGATTCTCG, which PBM binding z-score is on record?
**A.** 0.148

**Q.** Which PBM binding z-score does the source give for ATCGAAAGTTCGTGAGGTGAGTATACAGAAAGGC here?
**A.** 2.02

**Q.** With CTCGAAAGGTCGTGCTCAGGTAAGTATACCAAAC as the sequence, how does the PBM binding z-score read?
**A.** 3.36

**Q.** Which PBM binding z-score does the source give for AAATGTAGGTTAGCTGGGGTCATTCAGACTAGGC here?
**A.** 6.03

**Q.** For CGTCCAAGGTCAAAGGTCGGTGAAGAGATGACGG, which PBM binding z-score is on record?
**A.** 5.32

**Q.** CCTTACGTGTCACTCCAGGTTATAGCATCGGAGT was tested. Which PBM binding z-score did it give?
**A.** 1.33

**Q.** Which PBM binding z-score does the source give for CGACCAAGGTCAAAGGTCAGTGAAGAGATGACGG here?
**A.** 6.85

**Q.** How did the PBM binding z-score turn out when ATCTCTACGTAAGACTCAGTTCAGTGAAGAACGC was run?
**A.** 0.645

**Q.** For GCAGACAGGTGAAACGCAAGTAACTCAGGGTGGC, which PBM binding z-score is on record?
**A.** -0.526

**Q.** With CGAACTAAGTCAAGGACAGTGAATCTCCGCACGC as the sequence, how does the PBM binding z-score read?
**A.** -0.36

**Q.** How did the PBM binding z-score turn out when CCTACTGAGCCAAAAAGGTCATTGATGCCGATAA was run?
**A.** 4.58

**Q.** TCTAGCAGGCCAGAGGGTCATTCAAGAGGTACGG was tested. Which PBM binding z-score did it give?
**A.** 2.25

**Q.** Which PBM binding z-score does the source give for CGTCCAAGGTCAATGCTGGGTCAGTGAAAGCATT here?
**A.** 4.79

**Q.** Which PBM binding z-score does the source give for CCTACTGGGCCATCAGGTCATTGACATCAACGTT here?
**A.** 1.64

**Q.** AGAACGAGGGCATTGAGTTGATAGCACGGGTGGC was tested. Which PBM binding z-score did it give?
**A.** 5.24

**Q.** Which PBM binding z-score does the source give for CCTGCTAGGTCCTGGTCAGCTAATCTACAGTATG here?
**A.** -0.588

**Q.** How did the PBM binding z-score turn out when TAGCCTCGGTCAGATCGGGCCAGTATACGCTATA was run?
**A.** -0.637

**Q.** How did the PBM binding z-score turn out when GCTGCTAGGTCAGATTGGTCAGCTAACGGGTACG was run?
**A.** 0.624

**Q.** Which PBM binding z-score does the source give for TCTTGTAGATAAGCAGGTTAAGAAAGCTGGCCAA here?
**A.** 0.177

**Q.** Which PBM binding z-score does the source give for CCGACTGGGGCACAAAGGTTACCATACCATCCGG here?
**A.** 1.73

**Q.** With CCTTACCGGTCACTGACAGGTTATAGCATTTGGA as the sequence, how does the PBM binding z-score read?
**A.** 0.869

**Q.** How did the PBM binding z-score turn out when ATCGAAGGGTCGACGAGGTGAGTATACACCGTTT was run?
**A.** 4.01

**Q.** How did the PBM binding z-score turn out when AGATTGAGGTTAAGATCAGGGAAACAGAATACAT was run?
**A.** 1.42

**Q.** For GCTTACGGGTCAAAGATTATAGCATGAATAGAAT, which PBM binding z-score is on record?
**A.** 3.28

**Q.** CCGAGTGGGGCAGAAAGGTTACCATACCATCCGG was tested. Which PBM binding z-score did it give?
**A.** 0.759

**Q.** Which PBM binding z-score does the source give for AGAATGAGGTTAAGATCAGTGAAACAGAATACAT here?
**A.** 1.47

**Q.** How did the PBM binding z-score turn out when GCGACTTGGGCATCAGCAGGTTACCATAACTTAA was run?
**A.** -0.417

**Q.** Which PBM binding z-score does the source give for TCATATAGGTAAACGCTAGGTGAAAGTCCGATCT here?
**A.** 1.03

**Q.** Which PBM binding z-score does the source give for ATCTCTAGGTAACAAGTTCAGTGATAGAGAGGAC here?
**A.** 1.91

**Q.** How did the PBM binding z-score turn out when ACAGTCAGGTGATGAAGGTAACTCAGGCTATCAT was run?
**A.** -0.0524

**Q.** Which PBM binding z-score does the source give for CGAACGAGGGCATGAGTTGATCGCAAATGCCGAT here?
**A.** 1.34

**Q.** With ACTATTAGTTGACTTAGGGCAAGCGATACGACGC as the sequence, how does the PBM binding z-score read?
**A.** 0.174

**Q.** With CCAGACAGGTGAGAAGGTAACTCACCCTCGATTA as the sequence, how does the PBM binding z-score read?
**A.** 0.0837

**Q.** For TCGAGTAGGTTACCACTGGGGCATTCAGCTTTCT, which PBM binding z-score is on record?
**A.** -0.368

**Q.** For GCTTGTCGATCAAGGTTAAGAAAGACTAAGCTAA, which PBM binding z-score is on record?
**A.** -0.0633

**Q.** AGTCAAAGTTCACCAGGTAACGTAAGATTCAGCT was tested. Which PBM binding z-score did it give?
**A.** 4.61

**Q.** With ATCTCTAGGTAACAAGTTAAGTGAAAGAGAGGAC as the sequence, how does the PBM binding z-score read?
**A.** 0.232

**Q.** How did the PBM binding z-score turn out when TCTATTAGTTGAAGTGCAACCGACGAGTCCGTTT was run?
**A.** 1.22

**Q.** AGTCAAAGTTCATGACGAGGTAACGTAAAGCACG was tested. Which PBM binding z-score did it give?
**A.** 4.64

**Q.** With CCTACTGGGCCATCAGATCATTGATATCAACGTT as the sequence, how does the PBM binding z-score read?
**A.** -0.181
